# Source: PubChem BioAssay (NCATS)
# Several values for one entry are separate records, joined by “and”; a condition that tells them apart may be missing. Identical values can stand only once. Inconclusive results are not listed. Entries that show only a call come without a potency. More than one record can exist for a structure, and the calls need not agree. Activity calls are given as the source filed them. Unless noted, calls come from the whole dose curve; as a rule, active = well fitted curve in the direction sought with a large enough effect; inconclusive = small, poorly fitted or top-dose-only effect, or another doubt; inactive = no such curve, though single readings can be large; an effect the other way counts as inactive or inconclusive.
# Assays:
# [1] = Primary qHTS for inhibitors of nuclear receptor binding SET domain protein 2 (NSD2) in an isogenic RCH-ACV NSD2 p.E1099K mutant (9B) (AID 1645876); note: nearly all actives have a fitted effect of over 70% in size; note: potency is the fitted concentration of half-maximal effect
# [2] = Primary qHTS for inhibitors of nuclear receptor binding SET domain protein 2 (NSD2) in an RCH-ACV wild type WT cells (2C) (AID 1645877); note: nearly all actives have a fitted effect of over 70% in size; note: potency is the fitted concentration of half-maximal effect
# [3] = molecular target: Catechol O-methyltransferase (Homo sapiens) (UniProt P21964); test: Confirmatory Screen for Target Class Profiling of Small Molecule Inhibitors of Methyltransferases (AID 1745852; calls by dose curve; note: potency is the fitted concentration of half-maximal effect); conditions: MTase-Glo luminescence, SAH detection, recombinant enzyme, stronger effect = lower value; measured here: COMT max response unless noted
# [4] = molecular target: Guanidinoacetate N-methyltransferase (Homo sapiens) (UniProt Q14353); test: as above; conditions: MTase-Glo luminescence, SAH detection, recombinant enzyme; activity change, negative = inhibition: at 57.3 µM (top of the series)
# [5] = molecular target: Nicotinamide N-methyltransferase (Homo sapiens) (UniProt P40261); test: as above; conditions: MTase-Glo luminescence, SAH detection, recombinant enzyme, stronger effect = lower value; measured here: NNMT max response unless noted
# [6] = molecular target: Phenylethanolamine N-methyltransferase (Homo sapiens) (UniProt P11086); test: as above; conditions: MTase-Glo luminescence, SAH detection, recombinant enzyme, stronger effect = lower value; measured here: PNMT max response unless noted
# [7] = molecular target: Rap guanine nucleotide exchange factor 3 (Homo sapiens) (UniProt O95398); test: Confirmatory qHTS for antagonist of cAMP-regulated guanine nucleotide exchange factor 3 (EPAC1) (AID 1645880); note: nearly all actives have a fitted effect of over 55% in size; note: potency is the fitted concentration of half-maximal effect
# Procedure, shortened: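 Released BODIPY-GDP fluoresces less than Rap1-bound BODIPY-GDP; the signal is followed at 480/540 nm at 5-min intervals over 30 min, after 5 min at room temperature. Reactions contain 100 nM EPAC1, 250 nM RAP1B-BODIPY-GDP and 50 uM GDP; results are normalized to ATA and DMSO.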
# [8] = molecular target: Rap guanine nucleotide exchange factor 3 (Homo sapiens) (UniProt O95398); test: Confirmatory qHTS for agonist of cAMP-regulated guanine nucleotide exchange factor 3 (EPAC1) (AID 1645881);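 note: EPAC1 catalysed release of BODIPY-GDP from Rap1B seen as fluorescence loss; nearly all actives have a fitted effect of over 75% in size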
# [9] = molecular target: Rap guanine nucleotide exchange factor 4 (Homo sapiens) (UniProt Q8WZA2); test: Confirmatory qHTS for agonist of cAMP-regulated guanine nucleotide exchange factor 4 (EPAC2) (AID 1645884);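 note: nucleotide exchange releases bodipy-GDP from Rap1 and this lowers its fluorescence; nearly all actives have a fitted effect of over 65% in size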
# [10] = molecular target: Rap guanine nucleotide exchange factor 4 (Homo sapiens) (UniProt Q8WZA2); test: Confirmatory qHTS for antagonist of cAMP-regulated guanine nucleotide exchange factor 4 (EPAC2) (AID 1645885); note: nearly all actives have a fitted effect of over 25% in size; note: potency is the fitted concentration of half-maximal effect
# [11] = molecular target: Rap guanine nucleotide exchange factor 3 (Homo sapiens) (UniProt O95398); test: Counterscreen qHTS for antagonist of cAMP-regulated guanine nucleotide exchange factor 3 (EPAC1) (AID 1645888)
# Procedure, shortened: (§1)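 Measured: fluorescence of BODIPY-GDP bound to Rap1B, which falls as exchange proceeds. Conditions include 50 uM competing GDP, 5 and 30 min reads, and a later cAMP challenge for antagonist detection.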
# [12] = molecular target: Rap guanine nucleotide exchange factor 3 (Homo sapiens) (UniProt O95398); test: Counterscreen qHTS for agonist of cAMP-regulated guanine nucleotide exchange factor 3 (EPAC1) (AID 1645889); note: nearly all actives have a fitted effect of over 40% in size
# Procedure, shortened: as §1
# [13] = NCATS anti-infectives library activity on HEK293 viability as a counter-qHTS vs the C. elegans viability qHTS (AID 1745854)
# Procedure, shortened: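 CellTiter-Glo luminescence, read on a CCD imager, scored viability of HEK293 cells after 24 hr compound exposure at 37C. Library tested in several concentrations, 1:5 steps, up to 41.7 uM; digitonin served as control.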
# Catechol O-methyltransferase (Homo sapiens), sequence (P21964 whole entry, looked up): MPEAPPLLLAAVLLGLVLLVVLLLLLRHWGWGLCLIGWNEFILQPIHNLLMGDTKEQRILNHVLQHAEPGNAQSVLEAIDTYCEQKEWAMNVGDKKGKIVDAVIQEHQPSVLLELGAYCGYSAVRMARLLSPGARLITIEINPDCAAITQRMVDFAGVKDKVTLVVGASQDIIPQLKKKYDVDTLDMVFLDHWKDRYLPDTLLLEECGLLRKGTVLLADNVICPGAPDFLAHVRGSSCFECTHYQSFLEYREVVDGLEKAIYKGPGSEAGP
# Phenylethanolamine N-methyltransferase (Homo sapiens), sequence (P11086 whole entry, looked up): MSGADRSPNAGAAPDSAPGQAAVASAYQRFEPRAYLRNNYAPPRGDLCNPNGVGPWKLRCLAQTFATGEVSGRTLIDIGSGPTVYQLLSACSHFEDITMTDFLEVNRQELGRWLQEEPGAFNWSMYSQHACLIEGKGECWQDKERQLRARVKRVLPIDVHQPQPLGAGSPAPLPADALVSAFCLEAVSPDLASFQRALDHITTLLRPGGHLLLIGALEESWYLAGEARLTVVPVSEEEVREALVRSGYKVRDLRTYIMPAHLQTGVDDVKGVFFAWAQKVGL
# Rap guanine nucleotide exchange factor 4 (Homo sapiens), sequence (Q8WZA2 whole entry, looked up): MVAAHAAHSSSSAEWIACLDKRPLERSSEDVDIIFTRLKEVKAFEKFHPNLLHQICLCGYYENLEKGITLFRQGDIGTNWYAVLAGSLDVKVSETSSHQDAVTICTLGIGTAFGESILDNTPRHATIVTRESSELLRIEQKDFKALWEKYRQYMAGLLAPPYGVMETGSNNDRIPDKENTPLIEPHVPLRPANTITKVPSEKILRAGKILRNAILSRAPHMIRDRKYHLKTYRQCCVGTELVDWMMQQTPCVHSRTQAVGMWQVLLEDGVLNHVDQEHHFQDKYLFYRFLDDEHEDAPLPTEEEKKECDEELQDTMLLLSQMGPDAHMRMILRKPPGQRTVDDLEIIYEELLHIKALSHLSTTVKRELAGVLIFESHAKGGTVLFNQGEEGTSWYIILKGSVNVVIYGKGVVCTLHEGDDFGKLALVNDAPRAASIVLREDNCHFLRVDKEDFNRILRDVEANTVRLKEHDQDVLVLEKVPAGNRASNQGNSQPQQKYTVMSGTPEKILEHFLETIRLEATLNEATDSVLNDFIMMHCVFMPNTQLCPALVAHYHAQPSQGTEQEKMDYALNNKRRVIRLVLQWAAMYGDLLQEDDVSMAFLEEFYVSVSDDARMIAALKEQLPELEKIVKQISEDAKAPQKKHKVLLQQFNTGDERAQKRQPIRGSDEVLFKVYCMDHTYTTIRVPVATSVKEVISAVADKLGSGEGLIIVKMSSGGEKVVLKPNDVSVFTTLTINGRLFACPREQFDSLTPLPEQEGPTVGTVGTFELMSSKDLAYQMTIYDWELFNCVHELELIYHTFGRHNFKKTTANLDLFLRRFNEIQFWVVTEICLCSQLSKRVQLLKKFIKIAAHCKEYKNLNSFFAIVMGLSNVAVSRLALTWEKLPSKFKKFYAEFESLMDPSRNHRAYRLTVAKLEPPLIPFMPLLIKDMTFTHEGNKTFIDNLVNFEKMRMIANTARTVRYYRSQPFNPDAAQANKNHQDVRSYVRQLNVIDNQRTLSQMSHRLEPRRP
# Rap guanine nucleotide exchange factor 3 (Homo sapiens), sequence (O95398 whole entry, looked up): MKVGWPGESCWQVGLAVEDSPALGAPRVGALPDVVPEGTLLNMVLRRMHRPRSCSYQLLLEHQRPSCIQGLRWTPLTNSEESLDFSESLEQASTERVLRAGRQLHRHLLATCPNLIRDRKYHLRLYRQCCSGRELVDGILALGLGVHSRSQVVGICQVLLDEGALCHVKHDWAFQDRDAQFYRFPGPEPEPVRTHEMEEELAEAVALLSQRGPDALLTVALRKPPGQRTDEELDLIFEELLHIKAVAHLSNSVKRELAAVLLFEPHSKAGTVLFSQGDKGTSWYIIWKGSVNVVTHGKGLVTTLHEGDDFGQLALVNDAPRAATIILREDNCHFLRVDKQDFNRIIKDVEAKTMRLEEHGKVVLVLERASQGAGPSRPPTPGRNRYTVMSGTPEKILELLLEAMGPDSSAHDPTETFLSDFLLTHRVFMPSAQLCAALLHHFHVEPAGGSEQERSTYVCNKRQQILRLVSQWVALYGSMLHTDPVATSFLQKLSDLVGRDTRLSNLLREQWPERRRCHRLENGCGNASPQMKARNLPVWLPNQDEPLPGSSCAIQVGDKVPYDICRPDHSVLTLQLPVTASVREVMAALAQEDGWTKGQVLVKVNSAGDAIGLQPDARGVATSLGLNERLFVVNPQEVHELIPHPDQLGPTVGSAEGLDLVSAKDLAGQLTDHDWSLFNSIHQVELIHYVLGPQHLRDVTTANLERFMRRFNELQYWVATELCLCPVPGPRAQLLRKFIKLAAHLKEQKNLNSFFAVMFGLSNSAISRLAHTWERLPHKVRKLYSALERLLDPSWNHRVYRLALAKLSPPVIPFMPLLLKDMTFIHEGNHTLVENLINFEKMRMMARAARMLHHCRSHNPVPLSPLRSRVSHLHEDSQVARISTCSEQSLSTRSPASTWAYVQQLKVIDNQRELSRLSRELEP
# Nicotinamide N-methyltransferase (Homo sapiens), sequence (P40261 whole entry, looked up): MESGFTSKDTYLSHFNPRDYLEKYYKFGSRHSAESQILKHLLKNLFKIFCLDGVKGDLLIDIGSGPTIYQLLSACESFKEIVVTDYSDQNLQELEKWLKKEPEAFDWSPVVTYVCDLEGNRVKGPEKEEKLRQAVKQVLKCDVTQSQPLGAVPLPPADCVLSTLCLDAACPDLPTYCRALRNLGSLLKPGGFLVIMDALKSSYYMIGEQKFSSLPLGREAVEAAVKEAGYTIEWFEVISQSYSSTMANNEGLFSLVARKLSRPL
smiles,measurement,setting,value
CCN(CC)CCOc1ccc(Nc2ncc3cc(-c4c(Cl)cccc4Cl)c(=O)n(C)c3n2)cc1,Potency,[1],0.417 µM (active)
same,Potency,[2],0.468 µM (active)
same,activity,[3],-14.1%
same,"activity change, negative = inhibition",[4],1.71%
same,activity,[5],-19.9%
same,activity,[6],-2.93%
Clc1ccc(C(Cn2ccnc2)OCc2c(Cl)cccc2Cl)c(Cl)c1 (stereo not given),Potency,[1],21.1 µM (active) and 18.6 µM (active)
same,Potency,[2],21.1 µM (active) and 18.6 µM (active)
same,Potency,[7],inactive
same,outcome,[8],inactive
same,outcome,[9],inactive
same,Potency,[10],20.5 µM (active) and inactive
same,outcome,[11],inactive
same,activity,[3],-8.16%
same,"activity change, negative = inhibition",[4],-4.74%
same,activity,[5],-55.2%
same,activity,[6],-12.3%
Cc1ccc(C)c(OCCCC(C)(C)C(=O)O)c1,Potency,[1],inactive
same,Potency,[2],inactive
COC(=O)C1=C(C)NC(C)=C(C(=O)OCCCN2CCC(c3ccccc3)(c3ccccc3)CC2)C1c1cccc([N+](=O)[O-])c1 (stereo not given),Potency,[1],7.42 µM (active) and 7.5 µM (active)
same,Potency,[2],6.61 µM (active) and 5.96 µM (active)
same,Potency,[7],inactive
same,outcome,[8],inactive
same,outcome,[9],inactive
CCOc1cc(CC(=O)N[C@@H](CC(C)C)c2ccccc2N2CCCCC2)ccc1C(=O)O,Potency,[1],inactive
same,Potency,[2],inactive
same,Potency,[7],inactive
same,outcome,[8],inactive
same,outcome,[9],inactive
same,Potency,[10],inactive
same,outcome,[11],inactive
same,outcome,[12],inactive
CC(S)C(=O)NCC(=O)O (stereo not given),Potency,[1],inactive
same,Potency,[2],inactive
O=C(O)c1cn(-c2ccc(F)cc2)c2cc(N3CCNCC3)c(F)cc2c1=O,Potency,[1],inactive
same,Potency,[2],inactive
CC1=C(C)C(=O)C(C(CCCCCC(=O)O)c2ccccc2)=C(C)C1=O (stereo not given),Potency,[1],inactive
same,Potency,[2],inactive
O=C(NC(Cc1cc(=O)[nH]c2ccccc12)C(=O)O)c1ccc(Cl)cc1 (stereo not given),Potency,[1],inactive
same,Potency,[2],inactive
O=C(c1ccccc1)c1ccc2n1CCC2C(=O)O (stereo not given),Potency,[1],inactive
same,Potency,[2],inactive
CCCCc1ccc2nc(NC(=O)OC)[nH]c2c1,Potency,[1],53.1 nM (active) and 166 nM (active)
same,Potency,[2],47.3 nM (active) and 118 nM (active)
CC(C)(S)[C@@H](N)C(=O)O,outcome,[1],inactive [at 4.96 µM]
same,outcome,[2],inactive [at 4.96 µM]
CNC[C@H](O)c1ccc(O)c(O)c1,Potency,[1],inactive
same,Potency,[2],inactive
Clc1ccc(C(Cn2ccnc2)OCc2ccc(Sc3ccccc3)cc2)c(Cl)c1 (stereo not given),Potency,[1],18.6 µM (active)
same,Potency,[2],16.6 µM (active)
C[C@H](Cc1ccc(O)c(O)c1)[C@@H](C)Cc1ccc(O)c(O)c1,Potency,[1],13.2 µM (active) and 7.31 µM (active)
same,Potency,[2],11.8 µM (active) and 7.31 µM (active)
same,activity,[3],10.2%
same,Potency,[4],30.6 µM (active)
same,activity,[5],-37.4%
same,activity,[6],-61.1%
CC(C)c1ccc2c(c1)c(SC(C)(C)C)c(CC(C)(C)C(=O)O)n2Cc1ccc(Cl)cc1,Potency,[1],inactive
same,Potency,[2],inactive
same,Potency,[7],inactive and 30.1 µM (active) and 35.2 µM (active)
same,outcome,[8],inactive
same,outcome,[9],inactive
same,Potency,[10],inactive and 19 µM (active) and 27.8 µM (active)
same,outcome,[11],inactive
same,outcome,[12],inactive
same,activity,[3],-0.145%
same,Potency,[4],30.6 µM (active)
same,activity,[5],-41.8%
same,activity,[6],-5.81%
C[Se]CCC(N)C(=O)O (stereo not given),Potency,[1],inactive
same,Potency,[2],inactive
Nc1cc(C(Cl)=C(Cl)Cl)c(S(N)(=O)=O)cc1S(N)(=O)=O,Potency,[1],inactive
same,Potency,[2],inactive
Clc1ccc(C(Cn2ccnc2)OCc2ccsc2Cl)c(Cl)c1 (stereo not given),Potency,[1],18.6 µM (active)
same,Potency,[2],18.6 µM (active)
O=Nc1c(-c2c(O)[nH]c3cc(Br)ccc23)[nH]c2ccccc12,Potency,[1],1.32 µM (active)
same,Potency,[2],1.32 µM (active)
CCCCCCCCCCCCCCCCCCCCCCO,Potency,[1],inactive
same,Potency,[2],inactive
COc1cc2c(N3CCN(C(=O)Nc4ccc(OC(C)C)cc4)CC3)ncnc2cc1OCCCN1CCCCC1,Potency,[1],18.8 µM (active) and 25.8 µM (active) and 16.6 µM (active)
same,Potency,[2],13.3 µM (active) and 23 µM (active) and 16.6 µM (active)
CCC(C)(Oc1ccc(C2(c3ccc(OC(C)(CC)C(=O)O)cc3)CCCCC2)cc1)C(=O)O (stereo not given),Potency,[1],inactive
same,Potency,[2],inactive
CCN(CC)C(=S)SSC(=S)N(CC)CC,Potency,[1],351 nM (active) and 2.66 µM (active) and 2.63 µM (active)
same,Potency,[2],394 nM (active) and 4.22 µM (active) and 2.95 µM (active)
same,activity,[3],-3.32%
same,"activity change, negative = inhibition",[4],4.64%
same,activity,[5],-10.3%
same,activity,[6],-2.02%
NS(=O)(=O)c1cc(C(=O)O)c(NCc2ccco2)cc1Cl,Potency,[1],inactive
same,Potency,[2],inactive
CCOC(=O)C(C)Oc1cccc2c(=O)n(CC(=O)Nc3ccc4c(c3)OCCO4)ccc12 (stereo not given),Potency,[1],inactive
same,Potency,[2],inactive
O=c1oc2cc(O)ccc2s1,Potency,[1],20.9 µM (active)
same,Potency,[2],20.9 µM (active)
same,outcome,[13],inactive
